From paper PMC4336329 (PLoS ONE, 2015)
The whole screen tested about 310,000 compounds, of which about 14,000 (4.5%) showed an effect of 50% or more. Effects have a minus sign here. This is one part of a sample in which strong results are shown more often than they occur.

Each compound was assayed against human ether-à-go-go-related gene (hERG) potassium channel (human, UniProt Q12809) (assay: primary screen, population patch clamp on CHO cells stably expressing hERG; higher = less effect of the substance).
Sequence of human ether-à-go-go-related gene (hERG) potassium channel (Q12809 whole entry, looked up): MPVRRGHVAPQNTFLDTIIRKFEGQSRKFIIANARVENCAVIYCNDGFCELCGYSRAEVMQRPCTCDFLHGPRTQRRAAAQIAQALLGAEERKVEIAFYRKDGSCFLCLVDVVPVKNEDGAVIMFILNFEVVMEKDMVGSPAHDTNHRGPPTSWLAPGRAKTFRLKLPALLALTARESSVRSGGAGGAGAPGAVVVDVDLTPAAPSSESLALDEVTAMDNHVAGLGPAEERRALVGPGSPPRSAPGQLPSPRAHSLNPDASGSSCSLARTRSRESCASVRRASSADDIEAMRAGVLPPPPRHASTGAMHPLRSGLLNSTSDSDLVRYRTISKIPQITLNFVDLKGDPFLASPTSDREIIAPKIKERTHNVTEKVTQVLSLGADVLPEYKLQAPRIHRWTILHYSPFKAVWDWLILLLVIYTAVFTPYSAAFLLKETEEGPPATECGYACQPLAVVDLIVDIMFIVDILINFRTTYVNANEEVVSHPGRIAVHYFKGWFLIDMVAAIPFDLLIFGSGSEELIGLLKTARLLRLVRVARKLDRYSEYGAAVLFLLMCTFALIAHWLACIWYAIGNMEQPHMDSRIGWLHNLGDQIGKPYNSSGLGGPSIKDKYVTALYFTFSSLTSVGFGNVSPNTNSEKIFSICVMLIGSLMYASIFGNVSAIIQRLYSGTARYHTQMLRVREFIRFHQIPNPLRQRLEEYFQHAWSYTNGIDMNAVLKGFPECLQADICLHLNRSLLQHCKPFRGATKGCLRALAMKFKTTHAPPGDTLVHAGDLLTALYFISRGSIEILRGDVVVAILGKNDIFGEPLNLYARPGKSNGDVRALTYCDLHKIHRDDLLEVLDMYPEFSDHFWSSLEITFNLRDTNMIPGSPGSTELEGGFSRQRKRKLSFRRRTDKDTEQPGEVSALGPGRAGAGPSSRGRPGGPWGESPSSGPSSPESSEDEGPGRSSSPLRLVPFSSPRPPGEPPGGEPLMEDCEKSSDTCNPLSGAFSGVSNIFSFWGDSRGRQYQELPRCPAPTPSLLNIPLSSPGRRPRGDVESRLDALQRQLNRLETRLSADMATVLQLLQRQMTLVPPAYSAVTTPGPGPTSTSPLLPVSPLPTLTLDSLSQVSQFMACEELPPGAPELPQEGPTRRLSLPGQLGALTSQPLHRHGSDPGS
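Note: peak tail current of the secondary pulse compared with the same well before compound.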

With `O=c1[nH]cnc2c1nc(SCc1ccccc1)n2C1OC(CO)C(O)C1O` (stereo not drawn) as the compound, how does the “hERG current change (%, negative = inhibition) at 10uM” value read?
The value was -2.32%.

How did the “hERG current change (%, negative = inhibition) at 10uM” value turn out when `Cn1ncc(Cl)c(Oc2ccc(C(C)(C)C)cc2)c1=O` was run?
Its value is -26%.

`CC1=C(C(=O)Nc2ccccn2)C(c2ccc(N(C)C)cc2)n2ncnc2N1` (stereo not drawn) was tested. Which “hERG current change (%, negative = inhibition) at 10uM” value did it give?
Its value is -62.7%.

With `COc1ccc(CN2CC[C@H]3C=CC[C@@H](C(=O)N4CCOCC4)[C@H]3C2=O)cc1OC` as the compound, how does the “hERG current change (%, negative = inhibition) at 10uM” value read?
The value was 7.75%.

How did the “hERG current change (%, negative = inhibition) at 10uM” value turn out when `COc1ccc(C2CC(c3ccc(Br)cc3)=NN2C(=O)CCC(=O)O)cc1OC` (stereo not drawn) was run?
Its value is 9.97%.

With `Cc1cc(NC(=O)CSc2nnc(-c3ccco3)n2Cc2ccco2)no1` as the compound, how does the “hERG current change (%, negative = inhibition) at 10uM” value read?
Its value is -24.7%.

Which “hERG current change (%, negative = inhibition) at 10uM” value does the source give for `O=C(Nc1ccccc1)/C(=C/c1ccc(F)cc1)NC(=O)c1ccco1` here?
Its value is -2.63%.

Which “hERG current change (%, negative = inhibition) at 10uM” value does the source give for `COCCn1c(CN(C)Cc2ccccc2)nc2c1c(=O)n(C)c(=O)n2C` here?
Its value is -6.15%.

Which “hERG current change (%, negative = inhibition) at 10uM” value does the source give for `Cc1cccc(CN2CCCC(C(=O)N3CCc4ccccc4C3)C2)c1.O=C(O)C(=O)O` (stereo not drawn) here?
Its value is -51.3%.

How did the “hERG current change (%, negative = inhibition) at 10uM” value turn out when `C=CCNc1nc(NCC)nc(N2CCOCC2)n1` was run?
The value was -0.791%.

`COc1ccc(CCC(C)Nc2cccc(C)c2)cc1` (stereo not drawn) was tested. Which “hERG current change (%, negative = inhibition) at 10uM” value did it give?
The value was 4.48%.

With `COc1ccccc1NC(=O)COc1ccc(Br)cc1CO` as the compound, how does the “hERG current change (%, negative = inhibition) at 10uM” value read?
Its value is -4.58%.

`O=C(c1ccc(-n2cccn2)cc1)N1CCN(c2ncccc2C(F)(F)F)CC1` was tested. Which “hERG current change (%, negative = inhibition) at 10uM” value did it give?
Its value is -60.4%.

For `COc1cc(OC)c2c(C)cc(=O)oc2c1C(CCN1CCOCC1)c1ccc(N(C)C)cc1` (stereo not drawn), which “hERG current change (%, negative = inhibition) at 10uM” value is on record?
Its value is -28.5%.

`CCOC(=O)C1(CCOc2ccccc2)CCN(Cc2ccc3nonc3c2)CC1` was tested. Which “hERG current change (%, negative = inhibition) at 10uM” value did it give?
The value was -17%.

`O=C(CC(SCCO)c1ccc2c(c1)OCO2)c1cccs1` (stereo not drawn) was tested. Which “hERG current change (%, negative = inhibition) at 10uM” value did it give?
Its value is -16.7%.

`CCOC(=O)N1CCC(N2C(=O)c3ccccc3C2Nc2ccc(S(=O)(=O)N3CCOCC3)cc2)CC1` (stereo not drawn) was tested. Which “hERG current change (%, negative = inhibition) at 10uM” value did it give?
Its value is -16.7%.

How did the “hERG current change (%, negative = inhibition) at 10uM” value turn out when `Cc1cnc2c(c1)C(=O)c1ccccc1-2` was run?
Its value is 13.6%.

How did the “hERG current change (%, negative = inhibition) at 10uM” value turn out when `Br.Cc1ccc(C)c(C(=O)CN2C3=NCCCN3c3ccccc32)c1` was run?
The value was -69.2%.

`CN(CC(=O)Nc1ccccc1Cl)C(=O)COC(=O)C1=COCCO1` was tested. Which “hERG current change (%, negative = inhibition) at 10uM” value did it give?
The value was 5.89%.

How did the “hERG current change (%, negative = inhibition) at 10uM” value turn out when `COc1cc(COCC(O)CN2CCN(Cc3ccccc3)CC2)cc(OC)c1OC.Cl` (stereo not drawn) was run?
Its value is -39.1%.

For `CCOC(=O)c1sc2ncnc(N3CCN(C(=O)OCC)CC3)c2c1C`, which “hERG current change (%, negative = inhibition) at 10uM” value is on record?
The value was -53.4%.

Which “hERG current change (%, negative = inhibition) at 10uM” value does the source give for `O=C(NC1CCN(Cc2ccccc2Cl)CC1)c1ccccc1` here?
Its value is -65.2%.

With `CCc1ccc(CNCc2ccc(F)cc2)cc1` as the compound, how does the “hERG current change (%, negative = inhibition) at 10uM” value read?
The value was -21%.

How did the “hERG current change (%, negative = inhibition) at 10uM” value turn out when `CN(CC(=O)Nc1ccccc1C(=O)N1CCCC1)S(=O)(=O)c1ccc(Cl)cc1` was run?
Its value is -22.8%.

`CC(=O)NCCNC(=O)c1cccc(NS(=O)(=O)c2ccc3c(c2)OCCO3)c1` was tested. Which “hERG current change (%, negative = inhibition) at 10uM” value did it give?
The value was -2.65%.

With `O=C(N/N=C/c1cn(-c2ccccc2)nc1-c1cc2ccccc2o1)c1c[nH]c2ccccc12` as the compound, how does the “hERG current change (%, negative = inhibition) at 10uM” value read?
The value was 13.2%.

Which “hERG current change (%, negative = inhibition) at 10uM” value does the source give for `CCn1c(SCC(=O)Nc2ccccc2Cl)nnc1C1CC1` here?
Its value is 6.78%.

Which “hERG current change (%, negative = inhibition) at 10uM” value does the source give for `Cc1cc(NC(=O)Cc2ccccc2)c2ccccc2n1` here?
The value was 14.2%.

With `COc1ccc(S(=O)(=O)N/N=C/c2ccc(OCCN3CCOCC3)c(OC)c2)cc1` as the compound, how does the “hERG current change (%, negative = inhibition) at 10uM” value read?
The value was 1.42%.

How did the “hERG current change (%, negative = inhibition) at 10uM” value turn out when `COc1ccc(CC2(CO)CCN(Cc3ccc(NC(C)=O)cc3)CC2)cc1` was run?
The value was -57.4%.

`CCn1c(COc2ccccc2OC)nc2ccccc21` was tested. Which “hERG current change (%, negative = inhibition) at 10uM” value did it give?
The value was 2.28%.

For `CC(C)NC(=S)NNC(=O)C12CC3CC(CC(C3)C1)C2`, which “hERG current change (%, negative = inhibition) at 10uM” value is on record?
Its value is -8.78%.

For `CN(C)S(=O)(=O)c1ccc(C(=O)Nc2ccccc2OC(F)(F)C(F)F)cc1`, which “hERG current change (%, negative = inhibition) at 10uM” value is on record?
Its value is -16.6%.

`Cc1ccc(S(=O)(=O)Nc2ccc(N3CCOCC3)cc2)cc1C` was tested. Which “hERG current change (%, negative = inhibition) at 10uM” value did it give?
Its value is 2.95%.

For `C/C=C(\C)CN1CCC(n2nccc2NC(=O)c2ccc(OC)cc2)CC1`, which “hERG current change (%, negative = inhibition) at 10uM” value is on record?
Its value is 2.92%.

`COc1ccc(Nc2nc(N)nc(CSC(=S)N3CCC(C)CC3)n2)cc1` was tested. Which “hERG current change (%, negative = inhibition) at 10uM” value did it give?
The value was -5.86%.

For `COc1ccc(NC(=O)c2nc[nH]c2C(=O)N2CCN(c3ccccc3)CC2)cc1`, which “hERG current change (%, negative = inhibition) at 10uM” value is on record?
Its value is 3.64%.

`O=C(/C=C/c1ccccc1Cl)N1CCN(c2ncccn2)CC1` was tested. Which “hERG current change (%, negative = inhibition) at 10uM” value did it give?
The value was -32.4%.

`CC(C)(C)NC(=S)NNC(=O)[C@H]1C[C@@H]1c1ccccc1` was tested. Which “hERG current change (%, negative = inhibition) at 10uM” value did it give?
Its value is 11%.

With `CCCN1C2CCCC1CC(NC(=O)c1cccc(Cl)c1)C2` (stereo not drawn) as the compound, how does the “hERG current change (%, negative = inhibition) at 10uM” value read?
The value was -38.9%.

For `Cn1c(N2CCN(S(=O)(=O)c3ccc(Cl)cc3)CC2)nc2ccccc21`, which “hERG current change (%, negative = inhibition) at 10uM” value is on record?
The value was -34%.
